Source: PubChem BioAssay (EPA / NIEHS)
The source made the active and inactive calls. The calls were made as follows: active = hit-call score of the fitted dose curve at least 0.9, where 1 is the maximum; inactive = score below 0.9.

Key:
[1] = ATG_ISRE_CIS: Attagene CIS-FACTORIAL HepG2 Assay for human Interferon Regulatory Factor 1 (IRF1) binding to an Interferon-Stimulated Response Element (ISRE) (AID 2282948); conditions: HepG2 ISRE cis-reporter (Attagene), mRNA transcription readout; actives raise or lower the signal
Summary of the method: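 Transfected HepG2 (multiple reporter transcription units, cis elements) dosed 24 h. RNA → oligo(dT) RT → PCR → 6-FAM primer extension → HpaI → CE. DMSO = negative control/baseline.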

[2] = ATG_M_32_CIS: Attagene CIS-FACTORIAL HepG2 Assay for M32 Transcription Factor (Internal Marker) (AID 2282949); conditions: HepG2 Attagene cis-factorial M32 reporter, mRNA; actives raise or lower the signal;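 also: background control marker of the multiplexed CIS panel rather than a real target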
Summary of the method: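 Fluorescent capillary electrophoresis peaks of HpaI-digested, FAM-labelled RT-PCR reporter products give the signal. Source: transiently transfected human liver HepG2 cells, 24 h after chemical dosing; bidirectional fitting against DMSO.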

[3] = ATG_M_06_CIS: Attagene CIS-FACTORIAL HepG2 Assay for M06 Transcription Factor (Internal Marker) (AID 2282950); conditions: HepG2 Attagene CIS-FACTORIAL M06 internal marker reporter; actives raise or lower the signal
Summary of the method: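 Terse: HepG2, transient MRTU transfection (FuGene 6), 24 h dosing; total RNA, oligo(dT) RT, PCR, FAM label, HpaI cut, capillary electrophoresis; bidirectional fit vs DMSO baseline; background-control endpoint.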

[4] = target: Hypoxia-inducible factor 1-alpha (Homo sapiens) (UniProt Q16665); assay: ATG_HIF1a_CIS: Attagene CIS-FACTORIAL HepG2 Assay for human Hypoxia Inducible Factor 1 (HIF1A) (AID 2282951); conditions: HepG2 Attagene cis-factorial HIF1a reporter transcription; actives raise or lower the signal
Summary of the method: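 Cis-element reporter constructs were transiently transfected into HepG2 cells, which were treated for 24 h; reporter RNA was reverse-transcribed, amplified, labelled and resolved by capillary electrophoresis.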

[5] = target: Hepatocyte nuclear factor 6 (Homo sapiens) (UniProt Q9UBC0); assay: ATG_HNF6_CIS: Attagene CIS-FACTORIAL HepG2 Assay for human Hepatocyte Nuclear Factor 6 (HNF6) (AID 2282952); conditions: HepG2 Attagene cis-factorial HNF6 reporter transcription; actives raise or lower the signal
Summary of the method: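 Multiplexed mRNA reporter assay in transfected HepG2; 24 h dosing; RT-PCR plus capillary electrophoresis fluorescence; DMSO-referenced bidirectional curve fitting.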

[6] = target: Heat shock factor protein 1 (Homo sapiens) (UniProt Q00613); assay: ATG_HSE_CIS: Attagene CIS-FACTORIAL HepG2 Assay for human Heat Shock Transcription Factor 1 (HSE) (AID 2282953); conditions: HepG2 HSE cis-reporter, Attagene RNA transcription; actives raise or lower the signal
Summary of the method: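 Read-out: fluorescence of reporter-specific RT-PCR fragments separated by capillary electrophoresis. HepG2 carrying transfected cis-element reporter units; 24 h dosing; activity fitted in both directions relative to DMSO baseline.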

[7] = ATG_MRE_CIS: Attagene CIS-FACTORIAL HepG2 Assay for human Metal Responsive Element (MRE) (AID 2282954); conditions: HepG2 MRE cis-reporter transcription, Attagene multiplex; actives raise or lower the signal
Summary of the method: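 HepG2 cells transiently transfected with cis-element-driven reporter units; mRNA measured 24 h after dosing. Reporter transcripts quantified by RT-PCR, FAM labelling, HpaI digestion and capillary electrophoresis; bidirectional fit versus DMSO.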

[8] = ATG_PBREM_CIS: Attagene CIS-FACTORIAL HepG2 Assay for human Phenobarbital-responsive Enhancer Module (PBREM) (AID 2282955); conditions: HepG2 PBREM cis-reporter, Attagene multiplexed transcription; actives raise or lower the signal
Summary of the method: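 Multiplexed cis-reporter readout in human hepatoma HepG2 cells; PBREM-regulated transcript quantified after 24 h exposure by fluorescent RT-PCR fragment analysis. Signal changes up or down fitted relative to DMSO.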

[9] = ATG_PXRE_CIS: Attagene CIS-FACTORIAL HepG2 Assay for human Pregnane X Receptor Element (PXRE) (AID 2282957); conditions: HepG2 Attagene CIS-FACTORIAL PXRE reporter, mRNA; actives raise or lower the signal
Summary of the method: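 Cells: HepG2, transiently transfected reporter units under cis promoter control. Exposure: 24 h. Detection: reporter mRNA via RT-PCR/CE fluorescence; bidirectional fitting, DMSO-referenced.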

[10] = target: Paired box protein Pax-6 (Homo sapiens) (UniProt P26367); assay: ATG_Pax6_CIS: Attagene CIS-FACTORIAL HepG2 Assay for human Paired Box 6 (PAX6) (AID 2282956); conditions: HepG2 CIS-FACTORIAL PAX6 reporter transcription, RNA readout; actives raise or lower the signal
Summary of the method: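 Transient MRTU transfection of HepG2 → compound exposure 24 h → TriZol RNA, oligo(dT) RT → PCR, 6-FAM primer extension, HpaI cut → capillary electrophoresis; activity fitted both directions against DMSO.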

Measured: AC50

Chain of Heat shock factor protein 1 (Homo sapiens) (Q00613 whole entry, looked up, the tested form may be a part): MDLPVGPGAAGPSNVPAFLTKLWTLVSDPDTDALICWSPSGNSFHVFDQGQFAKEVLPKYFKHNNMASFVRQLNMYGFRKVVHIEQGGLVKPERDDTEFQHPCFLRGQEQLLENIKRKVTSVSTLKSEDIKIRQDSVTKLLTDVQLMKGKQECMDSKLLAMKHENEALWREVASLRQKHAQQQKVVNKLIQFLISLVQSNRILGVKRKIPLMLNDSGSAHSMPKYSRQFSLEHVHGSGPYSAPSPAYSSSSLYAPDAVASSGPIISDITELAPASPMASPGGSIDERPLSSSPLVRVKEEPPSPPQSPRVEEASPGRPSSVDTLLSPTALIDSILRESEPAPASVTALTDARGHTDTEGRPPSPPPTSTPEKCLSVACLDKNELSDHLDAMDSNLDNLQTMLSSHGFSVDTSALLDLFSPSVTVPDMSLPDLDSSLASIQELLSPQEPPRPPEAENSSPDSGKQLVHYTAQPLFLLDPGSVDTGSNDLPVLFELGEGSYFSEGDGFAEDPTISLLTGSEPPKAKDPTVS
Chain of Hepatocyte nuclear factor 6 (Homo sapiens) (Q9UBC0 whole entry, looked up): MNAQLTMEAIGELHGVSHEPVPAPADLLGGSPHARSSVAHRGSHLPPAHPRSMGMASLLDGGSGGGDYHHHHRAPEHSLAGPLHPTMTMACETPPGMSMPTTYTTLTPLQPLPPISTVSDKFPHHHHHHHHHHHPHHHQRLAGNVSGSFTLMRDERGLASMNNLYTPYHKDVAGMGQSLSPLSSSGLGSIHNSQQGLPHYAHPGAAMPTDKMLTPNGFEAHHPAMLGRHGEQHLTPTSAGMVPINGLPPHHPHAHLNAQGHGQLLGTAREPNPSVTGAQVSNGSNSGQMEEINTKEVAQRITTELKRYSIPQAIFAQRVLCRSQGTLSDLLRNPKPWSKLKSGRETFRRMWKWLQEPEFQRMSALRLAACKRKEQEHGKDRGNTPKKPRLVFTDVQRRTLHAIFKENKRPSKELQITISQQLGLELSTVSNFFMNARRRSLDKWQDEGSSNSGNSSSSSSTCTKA
Chain of Paired box protein Pax-6 (Homo sapiens) (P26367 whole entry, looked up): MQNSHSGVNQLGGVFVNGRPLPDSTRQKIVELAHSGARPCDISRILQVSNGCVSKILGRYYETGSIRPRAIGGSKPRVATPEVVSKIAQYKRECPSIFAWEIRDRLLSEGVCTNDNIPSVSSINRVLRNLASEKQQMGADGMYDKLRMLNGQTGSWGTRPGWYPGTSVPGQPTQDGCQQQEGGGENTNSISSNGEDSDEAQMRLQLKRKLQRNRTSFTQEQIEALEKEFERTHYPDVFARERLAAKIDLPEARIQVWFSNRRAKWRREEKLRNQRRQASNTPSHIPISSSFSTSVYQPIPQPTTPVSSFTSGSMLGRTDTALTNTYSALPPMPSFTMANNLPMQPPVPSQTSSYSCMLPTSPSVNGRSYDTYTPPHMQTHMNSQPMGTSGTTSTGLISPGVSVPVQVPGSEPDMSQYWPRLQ
Chain of Hypoxia-inducible factor 1-alpha (Homo sapiens) (Q16665 whole entry, looked up): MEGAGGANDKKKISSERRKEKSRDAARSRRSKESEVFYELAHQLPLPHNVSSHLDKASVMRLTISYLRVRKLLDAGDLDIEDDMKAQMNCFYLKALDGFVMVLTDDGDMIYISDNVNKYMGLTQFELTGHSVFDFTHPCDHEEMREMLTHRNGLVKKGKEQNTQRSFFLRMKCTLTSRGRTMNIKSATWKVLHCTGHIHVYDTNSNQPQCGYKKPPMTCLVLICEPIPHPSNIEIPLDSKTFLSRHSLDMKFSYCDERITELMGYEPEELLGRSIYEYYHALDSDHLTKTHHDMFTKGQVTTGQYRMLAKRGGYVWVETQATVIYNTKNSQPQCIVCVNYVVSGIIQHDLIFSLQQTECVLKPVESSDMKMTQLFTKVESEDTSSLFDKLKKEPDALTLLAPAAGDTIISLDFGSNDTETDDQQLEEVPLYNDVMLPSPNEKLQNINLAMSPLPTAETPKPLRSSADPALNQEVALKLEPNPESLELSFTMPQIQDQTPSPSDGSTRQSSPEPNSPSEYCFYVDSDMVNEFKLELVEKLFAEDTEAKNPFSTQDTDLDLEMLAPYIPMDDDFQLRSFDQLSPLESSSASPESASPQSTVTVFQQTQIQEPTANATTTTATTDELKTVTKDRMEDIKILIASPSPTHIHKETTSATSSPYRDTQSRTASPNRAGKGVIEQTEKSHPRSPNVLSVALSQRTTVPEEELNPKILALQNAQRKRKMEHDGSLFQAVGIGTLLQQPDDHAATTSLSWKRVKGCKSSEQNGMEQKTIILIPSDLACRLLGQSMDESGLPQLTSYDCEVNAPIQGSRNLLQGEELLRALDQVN

CCOP(=S)(OCC)SCSP(=S)(OCC)OCC
active: [8] 1.06 µM | [9] 0.192 µM
not listed: [10]
inactive: all other assays above

CC(=[OH+])/C=C(/C)[O-].CC(=[OH+])/C=C(/C)[O-].CC(=[OH+])/C=C(/C)[O-].[Al]
not listed: [8]
inactive: all other assays above

N#CCc1ccc(Cl)cc1
active: [9] 48.5 µM
not listed: [8]
inactive: all other assays above

CCCCCCCCc1ccc(O)cc1
not listed: [10]
inactive: all other assays above

NNC(=S)NN
not listed: [8]
inactive: all other assays above

CNC
not listed: [8]
inactive: all other assays above

CCC(C)c1cccc(C(C)CC)c1O (centres undefined)
active: [9] 5.61 µM
not listed: [8] | [10]
inactive: all other assays above

Oc1c(I)cc(I)cc1I
inactive: [2] | [3] | [5] | [9]
active: [1] 100 µM | [4] 41.9 µM | [6] 125 µM | [7] 100 µM | [10] 77.1 µM

CCOC(=O)CP(=O)(OCC)OCC
active: [4] 0.0931 µM | [9] 100 µM
not listed: [8]
inactive: all other assays above

C=CC(=O)N(C)C
not listed: [8]
inactive: all other assays above

O=Cc1cccc(Oc2ccccc2)c1
not listed: [10]
inactive: all other assays above

CC(=O)C=C(C)C
not listed: [10]
inactive: all other assays above

CCOP(=O)(CN(CCO)CCO)OCC
not listed: [8]
inactive: all other assays above

COP(=O)(OC)O/C(=C\Cl)c1cc(Cl)c(Cl)cc1Cl
inactive: [2] | [3] | [5]
active: [1] 47 µM | [4] 100 µM | [6] 153 µM | [7] 100 µM | [10] 35.2 µM | [9] 1.4 µM

CC(C)c1ccc(CO)cc1
not listed: [8]
inactive: all other assays above

c1cc[c]([Hg][c]2ccccc2)cc1
active: [7] 14.4 µM
not listed: [8]
inactive: all other assays above

O=[N+]([O-])c1c(Cl)c(Cl)cc(Cl)c1Cl
active: [2] 0.0842 µM | [9] 18.2 µM
not listed: [8]
inactive: all other assays above

COP(=S)(OC)Oc1cc(Cl)c(Cl)cc1Cl
active: [9] 26.7 µM
not listed: [10]
inactive: all other assays above

CCc1ccccc1N
active: [9] 68.3 µM
not listed: [10]
inactive: all other assays above

CC1(C)CCC(Cc2ccc(Cl)cc2)C1(O)Cn1cncn1 (centres undefined)
active: [8] 24.2 µM | [9] 2.43 µM
not listed: [10]
inactive: all other assays above

C=CC(=O)OCCCCCC(C)C
active: [9] 69.5 µM
not listed: [8]
inactive: all other assays above

Nc1cccc2ccccc12
active: [4] 165 µM | [9] 25.7 µM
not listed: [10]
inactive: all other assays above

Nc1ncc([N+](=O)[O-])s1
not listed: [8]
inactive: all other assays above

O=C1C(Cl)=C(Cl)C(=O)c2ccccc21
active: [6] 13.6 µM
not listed: [8]
inactive: all other assays above

O=C(CCl)CCl
inactive: [3]
active: [1] 33.4 µM | [2] 54.6 µM | [4] 45.6 µM | [5] 33.4 µM | [6] 58.7 µM | [7] 48.9 µM | [10] 41.3 µM | [9] 49.3 µM

COC(=O)Cc1ccccc1
not listed: [10]
inactive: all other assays above

CCc1ccccc1C
not listed: [8] | [10]
inactive: all other assays above

c1ccc(N=NNc2ccccc2)cc1
active: [6] 151 µM | [7] 100 µM | [9] 25.8 µM
not listed: [10]
inactive: all other assays above

CCC[CH2][Sn]([Cl])([Cl])[Cl]
not listed: [10]
inactive: all other assays above

CCC(C)(C)c1ccc(O)c(C(C)(C)CC)c1
active: [9] 2.73 µM
not listed: [10]
inactive: all other assays above

CC(C)C1CCC(Cc2ccc(Cl)cc2)C1(O)Cn1cncn1 (centres undefined)
active: [7] 11 µM | [9] 1.04 µM
not listed: [10]
inactive: all other assays above

N#CN=C(N)N
not listed: [10]
inactive: all other assays above

COc1ccc(OC)c(C=O)c1
active: [9] 16.9 µM
not listed: [8]
inactive: all other assays above

CCCCCCCCCl
not listed: [5] | [8]
inactive: all other assays above

O=CC=O
active: [9] 4.55 µM
not listed: [5] | [10]
inactive: all other assays above

CC(=O)OC(c1ccccc1)C(Cl)(Cl)Cl (centres undefined)
active: [9] 48.6 µM
not listed: [5] | [8]
inactive: all other assays above

Nc1cccc(Cl)c1
not listed: [6]
inactive: all other assays above

Nc1ccc(N=Nc2ccc(-c3ccc(N=Nc4c(S(=O)(=O)O)cc5cc(S(=O)(=O)O)c(N=Nc6ccccc6)c(O)c5c4N)cc3)cc2)c(N)c1
not listed: [4]
inactive: all other assays above

Nc1ccc(-c2ccc(N)c(Cl)c2)cc1Cl
active: [7] 46.5 µM | [9] 27.4 µM
not listed: [6] | [8]
inactive: all other assays above

C=C(C)C#N
not listed: [5] | [10]
inactive: all other assays above

N#CCCO
not listed: [5] | [8]
inactive: all other assays above

CCCCCCCCSC(=O)Oc1cc(Cl)nnc1-c1ccccc1
inactive: [2] | [3] | [4] | [6] | [7]
active: [1] 164 µM | [9] 27.1 µM

Nc1ccc(Cl)cc1C(=O)c1ccccc1
active: [7] 25.6 µM | [10] 29.6 µM | [9] 6.6 µM
not listed: [5] | [8]
inactive: all other assays above

CC(=O)c1cc(C(C)(C)C)cc2c1CCC2(C)C
active: [6] 64.4 µM | [7] 70.4 µM | [10] 26.9 µM | [9] 5.72 µM
not listed: [5]
inactive: all other assays above

Oc1ccc(-c2ccccc2)cc1
active: [1] 179 µM | [7] 149 µM | [8] 176 µM | [10] 100 µM
not listed: [6]
inactive: all other assays above

CCNc1nc(NC(C)(C)C)nc(SC)n1
active: [1] 100 µM | [7] 118 µM | [9] 1.67 µM
not listed: [8] | [10]
inactive: all other assays above

C[C@@H](Oc1ccc(Cl)cc1Cl)C(=O)O
not listed: [5] | [8]
inactive: all other assays above

O=C/C=C/c1ccccc1
active: [9] 9.96 µM
not listed: [4]
inactive: all other assays above

CC(C)(c1ccc(OCC2CO2)cc1)c1ccc(OCC2CO2)cc1 (centres undefined)
active: [1] 58 µM | [4] 31.2 µM | [6] 60.5 µM | [7] 31.8 µM | [9] 8.18 µM
inactive: [2] | [3] | [8]

CCOC(=O)Nc1cccc(OC(=O)Nc2ccccc2)c1
active: [9] 100 µM
not listed: [5]
inactive: all other assays above

CCOP(=S)(OCC)SCCS(=O)(=O)CC
active: [9] 11.5 µM
not listed: [5] | [8]
inactive: all other assays above
